Our source for the Potency values is PubChem BioAssay (NCATS).

Records with an inconclusive call do not appear. Calls of active or inactive are those of the source. Calls follow the shape of the dose curve; as a rule, active = well fitted inhibition curve with a large enough effect; inconclusive = small, poorly fitted or top-dose-only effect; inactive = flat fitted curve, though single readings scatter.

Assay in all cases: qHTS profiling for inhibitors of Plasmodium falciparum proliferation (AID 504749); also: nearly all actives have a fitted effect of over 60% in size
Holding throughout (details): P. falciparum in erythrocytes, SYBR Green DNA, 72 h; series mostly up to 28.7 µM
In general terms: qHTS replaces the single test concentration by a dilution series.

The test system of assay [1] is CP269. Summed up:
(§1)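 P. falciparum-infected erythrocytes (0.3% parasitemia, 2.5% hematocrit) incubated with compound 72 h at 37 C, 5% CO2. Parasite DNA detected by SYBR Green after lysis, overnight at room temperature; normalised to 0.29 uM artemisinin and DMSO.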

The subject of assay [2] is CP286. Summed up: as §1
The subject of assay [3] is CP291. Summed up:
as §1

The subject of assay [4] is CP297. Summed up:
as §1

Assay [5] concerns CP305. Summed up: as §1
Assay [6] deals with CP315. Summed up:
as §1

Assay [7] concerns CP325. Summed up: as §1
Assay [8] deals with CP329. In a few lines:
as §1

In assay [9] the test system is CP335. In a few lines: as §1
The subject of assay [10] is DFO2036. Summed up: as §1
The test system of assay [11] is DIV14. In a few lines:
as §1

Assay [12] concerns DIV17. In a few lines:
as §1

For assay [13], the system named is DIV30. Summed up: as §1
In assay [14] the test system is Dd2. In a few lines:
as §1

Assay [15] deals with FAB9. Summed up:
as §1

For assay [16], the system named is GB4. Summed up:
as §1

Assay [17] has as its system HB3. In a few lines: as §1
In assay [18] the test system is ICS. Summed up: as §1
The subject of assay [19] is JCK. Summed up: as §1
In assay [20] the test system is ECU. In a few lines:
as §1
Potency is read from the fitted curve at half-maximal effect.

Take `O=C1O[C@H]([C@@H](O)CO)C(O)=C1O`: the Potency result in [1], in [2], in assay [3], in assay [4], in [5] and in assay [6] was “inactive” in each case. The Potency entry in [7], in [8], in [9], in assay [10], in assay [11] and in assay [12] was “inactive” each time. Besides, the Potency entry in assay [13], in [14], in assay [15], in [16], in assay [17] and in [18] was “inactive” throughout. For the same compound, the Potency entry in [19] is “inactive”.

As to `Cc1cc(C(C#N)c2ccc(Cl)cc2)c(Cl)cc1NC(=O)c1cc(I)cc(I)c1O` (centres undefined), the Potency result in [1], in assay [2], in assay [3], in [4], in [5] and in assay [7] was “inactive” throughout. The Potency result in assay [8], in assay [9], in assay [10], in assay [11], in [12] and in [13] was “inactive” each time. In addition, the Potency result in [14], in [20], in [15], in assay [16], in assay [17] and in assay [18] was “inactive” throughout. Moreover, in assay [19], the Potency entry was “inactive”.

On to `O=C(CCCN1CCN(c2ccccn2)CC1)c1ccc(F)cc1`, for which the Potency entry in assay [1], in [2], in assay [3], in [4], in assay [5] and in assay [6] was “inactive” in each case. The Potency result in assay [7], in [8], in assay [9], in [10], in assay [13] and in assay [14] was “inactive” each time. The Potency result in assay [20], in [15], in assay [16], in assay [17], in assay [18] and in [19] was “inactive” throughout.

With `O=c1cc[nH]c(=S)[nH]1`, the Potency result in assay [1], in assay [2], in assay [3], in [5], in assay [6] and in assay [7] was “inactive” each time. Besides, the Potency entry in assay [8], in assay [9], in assay [10], in assay [11], in assay [12] and in [13] was “inactive” throughout. The Potency entry in assay [14], in assay [20], in assay [15], in [16], in assay [17] and in assay [18] was “inactive” each time. The Potency result in assay [19] was “inactive”.

As for `CC(=O)c1ccc2c(c1)N(CCCN(C)C)c1ccccc1S2`, the Potency entry in [1], in assay [2], in assay [3], in assay [4], in assay [5] and in assay [6] was “inactive” in each case. The Potency entry in assay [7], in assay [8], in assay [9], in assay [10], in assay [13] and in assay [20] was “inactive” in each case. In addition, the Potency result in assay [15], in assay [17] and in assay [18] was “inactive” each time.

As for `Oc1cn2c(n1)Nc1ccc(Cl)c(Cl)c1C2`, the Potency entry in [1], in [2], in assay [3], in assay [4], in assay [5] and in assay [6] was “inactive” each time. In addition, the Potency result in assay [7], in assay [8], in assay [9], in [10], in assay [11] and in [12] was “inactive” each time. The Potency result in [13], in assay [14], in assay [20], in [15], in assay [16] and in assay [17] was “inactive” throughout. Further, in assay [19], the Potency entry was “inactive”.

Consider `O=C(O)c1ccccn1`, for which the Potency result in assay [1], in [2], in [3], in assay [4], in assay [5] and in assay [6] was “inactive” in each case. Further, the Potency result in assay [7], in assay [8], in [10], in assay [12], in assay [13] and in [14] was “inactive” throughout. Also, the Potency result in [20], in [15], in assay [16], in assay [17], in assay [18] and in [19] was “inactive” each time.

Consider `Nc1ccc(S(=O)(=O)Nc2ccc(Cl)nn2)cc1`, for which the Potency result in assay [1], in assay [2], in [3], in assay [4], in assay [5] and in [6] was “inactive” in each case. Also, the Potency result in [7], in assay [8], in [11], in [12], in [13] and in [16] was “inactive” throughout. Further, the Potency result in [18] is “inactive”. Besides, the Potency in assay [19] is 0.891 µM (active).

As for `Cc1c(Cl)cccc1Nc1ccccc1C(=O)O`, the Potency result in assay [1], in [2], in assay [3], in assay [4], in assay [5] and in [6] was “inactive” each time. The Potency result in assay [7], in assay [8], in assay [9], in assay [10], in assay [11] and in [12] was “inactive” each time. The Potency result in assay [13], in assay [14], in assay [20], in assay [15], in assay [16] and in assay [19] was “inactive” each time.

On to `COc1cc(C)c(Cc2cnc(N)nc2N)cc1OC`, for which the Potency result in assay [1], in assay [2], in assay [3], in assay [4], in assay [5] and in assay [6] was “inactive” throughout. The Potency entry in assay [7], in [8], in assay [9], in [10], in assay [11] and in assay [12] was “inactive” each time. In addition, the Potency entry in assay [13], in [14], in assay [18] and in [19] was “inactive” in each case. The Potency was 5.01 µM (active) in assay [20], 5.62 µM (active) in assay [15] and 3.79 µM (active) in assay [16].

With `O=C(O)c1ccccc1O`, the Potency entry in assay [1], in assay [2], in assay [3], in assay [5], in assay [6] and in assay [7] was “inactive” each time. For the same compound, the Potency entry in assay [8], in assay [9], in assay [10], in [11], in [12] and in assay [13] was “inactive” in each case. Besides, the Potency result in assay [14], in assay [20], in [15], in assay [16], in [17] and in assay [18] was “inactive” throughout. Further, in assay [19], the Potency result was “inactive”.

In the case of `C[C@]12C[C@H](O)[C@H]3[C@@H](CCC4=CC(=O)CC[C@@]43C)[C@@H]1CC[C@@H]2C(=O)CO`, the Potency result in assay [1], in [2], in assay [3], in assay [4], in assay [5] and in [6] was “inactive” each time. In addition, the Potency result in assay [7], in assay [8], in assay [9], in assay [11], in assay [12] and in assay [13] was “inactive” in each case. In addition, the Potency entry in assay [16] and in [18] was “inactive” each time.

In the case of `COC(=O)C1=C(C)NC(C)=C(C(=O)OC)C1c1ccccc1[N+](=O)[O-]`, the Potency entry in [1], in [2], in [3], in assay [4], in [5] and in assay [6] was “inactive” each time. Moreover, the Potency entry in assay [7], in assay [8], in [9], in [10], in assay [11] and in [13] was “inactive” throughout. The Potency result in assay [14], in assay [20], in assay [15], in [16], in [17] and in [19] was “inactive” in each case.

On to `CSc1ccc2c(c1)N(CCC1CCCCN1C)c1ccccc1S2` (centres undefined), for which the Potency is 10.7 µM (active) in assay [1]; 11.2 µM (active) in assay [2]; 10.7 µM (active) in [11]; 10.7 µM (active) in assay [12]; 11.2 µM (active) in assay [20]; 10.7 µM (active) in assay [16]. Moreover, in [18], the Potency is 10 µM (active). In addition, the Potency entry in assay [17] is “inactive”.

Consider `CNCCCC1c2ccccc2C=Cc2ccccc21`, for which the Potency result in assay [2], in assay [3], in assay [4], in assay [5], in assay [6] and in [8] was “inactive” each time. Moreover, the Potency entry in assay [10], in assay [20], in assay [15], in assay [17] and in assay [19] was “inactive” in each case. In addition, the Potency in assay [12] is 2.56 µM (active).
